Screening data: PubChem BioAssay, several laboratories
This is a sample that favours compounds with a hit; in the whole collection about 2.8% have one here.
KKLEB tox – cytotoxicity in KKLEB CF airway cells, primary screen, cytotoxicity control for CF NF-kB inhibitor project, cell-based, uHTS, fluorescence assay plates; KKLEB CF airway cells viability, ATPlite luminescence, overnight; active compounds read low; cells stimulated with P. aeruginosa culture filtrate; hit rate 0.36% among 360,000; activity change (cytotoxicity), % at 5 µM;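 active = corrected activity change at or below -50% at 5 µM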
MITF TRPM1 inh – inhibitors of MITF-dependent TRPM1 promoter reporter, primary screen, cell-based, SK-MEL-5, single point, luciferase. SK-MEL-5 TRPM1 promoter luciferase, 24 h. hit rate 0.83% among 330,000. AID 488899, 2010. inhibition, % at 12.5 µM;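 active = mean inhibition across replicates of 60% or more, whatever share of single replicates reaches that level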
Peg3 prom inh – Peg3 promoter-driven luciferase inhibitors, primary screen, cell-based, HeLa, luciferase luminescence. hit rate 1.7% among 360,000. AID 588405, 2011. inhibition, % at 20 µM. HeLa PEG-Prom luciferase reporter, overnight;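 active = inhibition of at least 50% at 20 µM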
CF NFkB block – inhibitors of PAF-induced NF-kB signaling, primary screen, cell-based, GFP fluorescence, uHTS; inhibition, % at 5 µM; hit rate 0.86% among 360,000; AID 588850, 2011; KKLEB NF-kB-GFP reporter, GFP fluorescence overnight;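 active = at least 50% inhibition at 5 µM, scaled per plate between neutral and stimulator controls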;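 note: PAF is a Pseudomonas aeruginosa culture filtrate used as stimulus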
HIF-2a inh – HIF-2a reporter inhibitors, primary screen, luminescence, 786-0 RCC cells; inhibition, % at 18.8 µM; AID 624352, 2012; hit rate 0.72% among 360,000; 786-0 RCC cells HIF-2a reporter, luciferase luminescence, overnight;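 active = inhibition of the luminescence signal of 40% or more relative to plate controls, in a single-dose primary screen at 18.75 µM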
Shn3 3UTR inh – reduction of Shn3 3'UTR firefly luciferase signal, primary screen, Schnurri-3 inhibitor project, cell-based, Clone20 osteoblasts, set 2. Clone20 osteoblast Shn3 3'UTR firefly luciferase, 24 h. inhibition, % at 12.5 µM. hit rate 0.52% among 360,000. AID 588674, 2011;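 active = mean inhibition of at least 75% with every replicate also reaching 75%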
Hits are given with their value; 0 = inactive; ? = inconclusive; - = not tested or not shown.

SMILES | KKLEB tox | MITF TRPM1 inh | Peg3 prom inh | CF NFkB block | HIF-2a inh | Shn3 3UTR inh
O=C(OCC(=O)N1CCc2ccccc2C1)c1ccc(Cl)c([N+](=O)[O-])c1 | 0 | 0 | 99 | 0 | 0 | 0
CC1=CC(=O)C=C(C)C1=NOS(=O)(=O)c1ccccc1 | 0 | 0 | 82 | 0 | 63 | 0
COc1ccc(C)cc1Nc1n[n+](-c2ccccc2)c(-c2ccc(OC)c(OC)c2OC)s1 | 0 | 0 | 0 | 0 | 0 | 0
CCN1CCN(C(=O)C(N)Cc2ccccc2)CC1 (stereo not given) | 0 | 0 | 0 | 0 | 0 | 0
Cc1ccc(NC(=O)CSc2nnc(-c3ccc(S(=O)(=O)N4CCCC4)cc3)o2)cc1C | 0 | 0 | 60.1 | 0 | 0 | 0
CCOC(=O)c1c(CSC(=N)N)n(-c2ccc(C)cc2)c2cc(Br)c(OC(C)=O)cc12 | 0 | ? | 54 | 0 | 0 | 0
Cc1cc(C)c(C(=O)COc2cccnc2[N+](=O)[O-])cc1C | 0 | 0 | 0 | 0 | 0 | 0
O=C(Nc1ccccc1)c1nnsc1S(=O)c1ccc(Cl)cc1 (stereo not given) | 0 | 0 | 88 | 56 | 0 | 0
CC(Oc1ccc(Cl)cc1Cl)c1ccn[nH]1 (stereo not given) | 0 | 0 | 0 | 0 | 0 | 0
N/C(Cc1ccc(Cl)cc1)=N\OC(=O)c1cccc2ccccc12 | 0 | 0 | 111 | 0 | 0 | 0
COc1cc(C2CC(=O)Nc3ccccc3S2)cc(OC)c1OC (stereo not given) | 0 | 0 | 51.3 | 0 | 0 | 0
CC(C)=C1C2CCC1C1C(=O)N(NC(=O)COc3ccc(C(C)(C)C)cc3)C(=O)C21 (stereo not given) | 0 | 0 | 55 | 0 | 0 | 0
CN=c1scc(-c2ccc(F)cc2)n1/N=C/c1ccc(O)c(O)c1 | 0 | 68 | 0 | 0 | 0 | 89
COc1ccc(-c2nsc3c(N4CCCCC4)ncnc23)cc1 | -62 | 65 | 0 | 0 | 60 | 0
COc1ccc(S(=O)(=O)N(C)C[C@H]2Oc3ccc(NC(=O)Nc4c(C)noc4C)cc3C(=O)N([C@H](C)CO)C[C@@H]2C)cc1 | 0 | 0 | 0 | 0 | 0 | 0
C=CCSc1nc2sc3c(c2c(=O)[nH]1)CCC3 | 0 | 0 | 0 | 0 | 0 | 0
CCCCC(=O)NC(c1ccc(N(C)C)cc1)c1ccc2cccnc2c1O (stereo not given) | 0 | 61 | 0 | 0 | 0 | 93
O=C(CC1C[C@H](C(=O)N2CCOCC2)[C@@]2(CCC3CCCC3)c3[nH]c4ccccc4c3CCN2C1=O)NCc1cccc(C(F)(F)F)c1 (stereo not given in full) | 0 | 0 | 90 | 0 | 0 | 0
CC(=O)OC[C@]12CC[C@H]3[C@@](C)(CC[C@H]4C(C)(C)CCC[C@]34C)[C@@H]1CC(C1=CC(=O)OC1O)O2 (stereo not given in full) | -81 | - | 105 | 92 | 89 | 98
O=C(CN(Cc1ccc(Cl)cc1)C(=O)c1csnn1)NCc1ccccc1 | 0 | 0 | 0 | 0 | 0 | 0
Cc1ccccc1N(C(=O)CNC(=O)c1ccco1)C(C(=O)NC1CCCC1)c1ccncc1 (stereo not given) | 0 | 0 | 0 | 0 | 0 | 0
CC(=O)Nc1cc2nn(-c3ccccc3)nc2cc1Cl | 0 | 0 | 0 | 0 | 0 | 0
Cc1cc(C)nc(NC(=O)/C=C/c2cccs2)c1 | 0 | 0 | 0 | 0 | 0 | 0
COc1ccc(NC(=O)c2sc3nc(C)nc(N4CCN(c5ccccn5)CC4)c3c2C)cc1Cl | 0 | 0 | 0 | 0 | 0 | 0
COc1ccc2sc(N(CCCN(C)C)C(=O)c3ccc(S(=O)(=O)N4CCCC4)cc3)nc2c1 | 0 | 0 | 0 | 0 | 0 | 0
SMILES | KKLEB tox | MITF TRPM1 inh | Peg3 prom inh | CF NFkB block | HIF-2a inh | Shn3 3UTR inh
O=C1c2cccc3c([N+](=O)[O-])ccc(c23)C(=O)N1CCc1ccccn1 | 0 | 0 | 92 | 0 | 0 | -
O=C(C=Cc1ccccn1)c1ccccc1O | 0 | 88 | 98 | 0 | 0 | 0
CCc1ccc(S(=O)(=O)/N=C2\C=C(NS(=O)(=O)c3ccccc3)C(=O)c3ccccc32)cc1 | 0 | 0 | 0 | 69.0 | 0 | 0
COc1ccc(C2C(C#N)=C(N)N(c3ccccc3C#N)C3=C2C(=O)CCC3)cc1CN1CCCC1 (stereo not given) | 0 | 0 | 0 | 0 | 0 | 0
O=C1C=C(Nc2ccccc2O)c2ccccc2C1=O | -64 | 100 | 0 | 64 | 0 | 0
O=C(Nc1cccc(Cl)c1N1CCCCC1)c1ccc(N2CCOCC2)c([N+](=O)[O-])c1 | -68 | 0 | 0 | 65 | 0 | 0
Cc1ccc(C(=O)NNC(=O)C2CCN(c3nccc(C)n3)CC2)cc1 | 0 | 0 | 0 | 0 | 0 | 0
O=C(NC1CCCCCCC1)c1cc(COc2ccc3ncccc3c2)on1 | 0 | 0 | 0 | 0 | 0 | 87.9
COc1ccc(NC(=O)c2ccc(Cl)nc2)cc1S(=O)(=O)N1CCOCC1 | 0 | 0 | 0 | 0 | 0 | 0
CC1CCN(Cc2c(C(=O)N/N=C/c3cc(Cl)ccc3O)nnn2-c2nonc2N)CC1 | 0 | 0 | 76 | 0 | 0 | 90
O=C(Nc1ccccc1N1CCCCC1)c1ccc(Cl)c([N+](=O)[O-])c1 | 0 | 0 | 101 | 0 | 0 | 0
NC(Cc1ccc(F)cc1)c1csc(Nc2ccc(C(=O)c3ccccc3)cc2)n1 (stereo not given) | 0 | - | 91.5 | 0 | 0 | 0
CC1CCN(C(=O)c2ccc(NC3=C(Cl)C(=O)N(Cc4ccccc4)C3=O)cc2)CC1 | 0 | 0 | 0 | 0 | 0 | 0
N#CC1(C#N)CC(C=O)=C(N)C1(C#N)CC(=O)C12CC3CC(CC(C3)C1)C2 (stereo not given) | -55.4 | 0 | 0 | 82.4 | 0 | 0
CN1C(=O)C(C)(C)c2cc(S(=O)(=O)N3CCCC(C(=O)NCc4ccccc4Cl)C3)ccc21 (stereo not given) | 0 | 0 | 0 | 0 | 0 | 0
CN(C)CCCN=c1cc(-c2ccccc2)oc2ccc(Cl)cc12 | 0 | 0 | 100 | 0 | 0 | 0
CSCCC(NC(=O)c1ccccc1)C(=O)N1CCN(C(c2ccccc2)c2ccccc2)CC1 (stereo not given) | 0 | 0 | 0 | 0 | 0 | 0
O=C(CSc1nnc(-c2ccncc2)n1Cc1ccco1)Nc1nc(-c2ccccc2)cs1 | -55 | 0 | 0 | 0 | 0 | 0
O=C(NNc1nc2ccccc2s1)Nc1ccc(F)cc1 | 0 | 0 | 0 | 0 | 0 | 0
CN1C(C(=O)N2CCc3ccccc3C2)=CC(c2ccc(F)cc2)=NS1(=O)=O | 0 | 0 | 0 | 0 | 0 | 0
CN(C)c1ccc(C=c2c3cc(O)ccc3n3c2cc(-c2ccccc2)[n+]3C)cc1 | 0 | 90 | 0 | 0 | 0 | 0
